# Reference: PubChem BioAssay AID540277 (National Center for Advancing Translational Sciences (NCATS), 2011)
# In all, about 320,000 compounds went through this assay and about 55 (0.02%) were called active. About 3% were inconclusive and are not listed. The full list was thinned out, with actives kept by preference. Values without a mark were called inactive. Cut-off read from the data, not from the text of the source: active = potentiation above about 80%; inconclusive = between about 30% and that limit; inactive = weaker than that.
# Biological target: Transient receptor potential cation channel subfamily V member 1 (Homo sapiens) (UniProt Q8NER1)
# Sequence (Q8NER1 whole entry, looked up): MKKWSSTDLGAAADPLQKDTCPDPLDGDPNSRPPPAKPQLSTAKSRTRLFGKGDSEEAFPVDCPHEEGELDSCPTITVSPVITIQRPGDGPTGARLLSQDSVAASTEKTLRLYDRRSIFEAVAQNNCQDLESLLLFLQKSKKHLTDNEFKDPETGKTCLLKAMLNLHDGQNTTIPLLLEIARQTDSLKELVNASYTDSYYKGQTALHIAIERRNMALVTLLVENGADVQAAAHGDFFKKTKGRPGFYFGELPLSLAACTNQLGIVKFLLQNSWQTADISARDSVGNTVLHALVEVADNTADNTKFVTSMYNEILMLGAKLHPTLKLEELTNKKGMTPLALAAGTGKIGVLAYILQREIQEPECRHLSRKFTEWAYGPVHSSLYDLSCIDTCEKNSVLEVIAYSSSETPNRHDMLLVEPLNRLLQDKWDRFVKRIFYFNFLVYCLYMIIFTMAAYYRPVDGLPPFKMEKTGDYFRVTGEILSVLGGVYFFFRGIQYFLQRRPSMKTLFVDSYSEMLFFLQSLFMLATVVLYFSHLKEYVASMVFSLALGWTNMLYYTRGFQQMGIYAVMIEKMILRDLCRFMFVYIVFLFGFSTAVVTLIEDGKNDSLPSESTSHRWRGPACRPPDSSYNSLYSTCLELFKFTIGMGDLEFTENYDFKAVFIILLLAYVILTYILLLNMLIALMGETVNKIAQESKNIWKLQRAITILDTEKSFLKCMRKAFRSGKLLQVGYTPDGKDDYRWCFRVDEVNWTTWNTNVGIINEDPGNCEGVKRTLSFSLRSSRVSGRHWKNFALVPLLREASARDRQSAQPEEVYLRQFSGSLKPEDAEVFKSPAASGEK
# Experiment: HTS Assay for Compounds that Act as Potentiators of the Vanilloid Receptor 1; note: 0% is about no effect
# Details: TRPV1-expressing cells, Fluo-8 calcium influx, capsaicin EC20 potentiation; at 8.33 µM; active compounds read high
# Source text: The transient receptor potential ion channel, family V, number 1, (TRPV1) is one of the most important molecular transducers of painful stimuli and a potential target for analgesic drug development. Although recent clinical trials with orthosteric antagonists have not produced a successful drug because of a hyperthermia side effect and their tendency to block thermal noxious pain, this ion channel is undeniably well placed in the pain pathway, and the idea of blocking pain signals before they enter the CNS is an excellent concept and of proven efficacy when TRPV1 agonists are used. We propose a new approach involving allosteric modulation to impose an activity-dependent constraint within the context of inflammation and tissue damage that would alter the responsiveness of the channel in a way that an orthosteric vanilloid antagonist cannot achieve. We believe that the allosteric modulator approach has not been explored for this target. The main goal of this proposal is to identify additional, new, potent allosteric modulators of TRPV1 that can be used to investigate TRPV1 function. Our recent report provides evidence of proof of concept, but the compounds are just at the edge of utility in terms of potency. […] The question of whether they can be used as analgesic agents is complex, but if suitable compounds are identified then testing for analgesic properties will be conducted. NIH Chemical Genomics Center [NCGC] NIH Molecular Libraries Probe Centers Network [MLPCN] MLPCN Grant: MH089480-1A1 Assay Submitter (PI): Michael Iadarola, National Institute of Dental and Cranofacial Research
# Upon TRPV1 activation in TRPV1 cells, the channel opens and extracellular cations flow through the channel into the cytosol. A calcium binding dye (Fluo-8) becomes fluorescent when bound to calcium. This dye is pre-loaded into cells and is used as a marker for calcium influx. The amount of accumulated calcium is precisely quantified using the FDSS kinetic reader and the calcium dye. For the HTS assay, freshly prepared cells are plated at a density of 2000/well in 3 ul medium in 1536-well plates and cultured overnight at 35.5C. Cells will be loaded with 1 ul of the homogeneous calcium dye (ABD Bioquest) at room temperature for 40 to 90 minutes. Plates will be loaded into the FDSS kinetic reader and a 1 sec / cycle for 10 second baseline signal will be measured. Compound library will then be added with a pintool at 23 nl and measured kinetically for 3 minutes. This portion of the read is considered the agonist portion of the screen. Following the 3 minutes of incubation, an on board pipettor will deliver 1 ul of capsaicin for a final concentration equal to the EC20. Signal will be measured kinetically for an additional 2 minutes. This portion of the read is considered the allosteric enhancer portion of the screen. The FDSS reader has a standard filter set capable of measuring calcium bound Fluo-8 (ex=480 and em=520 nm).
row,Compound,potentiation
1,CCCn1c(N)c(N(CCOC)C(=O)C2CCCC2)c(=O)[nH]c1=O,1.87%
2,Nc1cc(N)nc(SCC(=O)Nc2cccc(S(=O)(=O)N3CCCCC3)c2)n1,0.644%
3,O=C(NCc1ccccc1CN1CCCC1)C1CCN(S(=O)(=O)c2ccc(Cl)cc2)CC1,1.5%
4,O=C(CN1CCCCC1)NC(=O)Nc1ccccc1F,-35.8%
5,O=c1ccc2c(-c3ccccc3S(=O)(=O)O)c3ccc(O)c(O)c3oc-2c1O,12.9%
6,CCN(CC)c1ccc(NC(=O)CN2C(=O)NC3(CCc4ccccc43)C2=O)cc1 (stereo unspecified),-5.69%
7,COc1ccc(-c2nc3c(c(SCC(=O)Nc4ccc(C(=O)O)cc4)n2)Cc2ccccc2O3)cc1,15.9%
8,O=C(CSc1nnc(Nc2ccccc2F)s1)NC1CCCC1,-7.27%
9,O=C(CN1C(=O)NC2(CCCCC2)C1=O)N1CCN(C(=O)c2cccs2)CC1,25.7%
10,Cc1ccsc1C(=O)NCCc1ccco1,-5.45%
11,CC(Sc1nnc(C2CC2)n1C1CC1)C(=O)Nc1ccc(C(N)=O)cc1 (stereo unspecified),-2.73%
12,CCN(CC(=O)Nc1ccc(OC)cc1)C(=O)c1ccc(Cl)c(S(=O)(=O)N2CCCC2)c1,0.452%
13,N#Cc1ccc(C(=O)OCC(=O)NC(=O)NC2CCCCC2)cc1,22.1%
14,Cc1ccc(NC(=S)N(Cc2ccco2)C(C)c2cccs2)cc1 (stereo unspecified),141% (active)
15,Cc1cccc(OCCC(=O)OCc2csc(CC(=O)Nc3ccccc3C)n2)c1,-3.33%
16,CN(C)S(=O)(=O)c1cccc(NC(=O)COc2ccc3ccccc3c2)c1,2.88%
17,CN1CCN(C2=NCCO2)CC1,-4.44%
18,COc1ccc(S(=O)(=O)N2CCOCC2)cc1NC(=O)CC1CC2CCC1C2 (stereo unspecified),2%
19,COc1ccccc1C(=O)Nc1ccc(C)c(S(=O)(=O)N2CCCCC2)c1,-33.7%
20,CCOC(=O)c1cc(OC(=O)c2ccccc2Cl)n(-c2ccccc2)n1,0.753%
21,O=C(Nc1ccccc1F)c1ccc(S(=O)(=O)N2CCCCCC2)cc1,-21.7%
22,CC(=O)N1CCN(S(=O)(=O)c2cccc(C(=O)NC3CCC(C)CC3)c2)CC1 (stereo unspecified),0.313%
23,CCNC(=O)N1CCN(S(=O)(=O)c2ccc3c(c2)OCCCO3)CC1,4.26%

row,Compound,potentiation
1,COc1ccccc1S(=O)(=O)NCc1ccc(C(=O)N(C)Cc2ccc(F)cc2)cc1,-20.6%
2,O=C(CSc1nc2[nH]c(=O)[nH]c(=O)c2s1)Nc1cccc(F)c1,19.7%
3,COc1ccccc1CNC(=O)COC(=O)c1sc(C)nc1C,1.52%
4,O=C(NCCN1CCOCC1)c1cccc(S(=O)(=O)Nc2ccc(F)cc2)c1,6.45%
5,O=C(NCCC1=CCCCC1)c1ccc(-n2cncn2)cc1,-28.9%
6,O=C(Nc1ccc2c(c1)OCO2)C1CC1(Cl)Cl (stereo unspecified),-2.21%
7,COC(=O)c1sc2[nH]c(=S)n(N)c(=O)c2c1C,-11.7%
8,COc1ccc(S(=O)(=O)N2CCOCC2)cc1NC(=O)Cc1coc2cc(C)ccc12,4.1%
9,O=S(=O)(Nc1ccc2nc(N3CCOCC3)sc2c1)c1ccccc1,15.8%
10,Cc1ccc(S(=O)(=O)Nc2nc(CN3CCOCC3)nc3sc(C)c(C)c23)cc1,21.7%
11,O=C(Nc1ccccn1)C1CCN(S(=O)(=O)c2ccccc2)CC1,-3.8%
12,O=C(COC(=O)c1cccc(Cl)c1)NC1CCCCCCC1,-13.9%
13,COc1ccccc1C(=O)NCC(=O)OCC(=O)Nc1nnc(-c2ccccc2)o1,8.76%
14,Cc1cc(C(=O)COc2ccccc2Cl)c(C)n1C1CC1,-5.33%
15,O=C(COC(=O)c1ccccc1)c1ccc2c(c1)OCCO2,3.76%
16,Cc1ccc(C(=O)NNC(=O)c2ccc3c(c2)OCCO3)cc1,9.22%
17,O=C(CCNC(=O)c1ccc(Cl)cc1)NC1CCCc2ccccc21 (stereo unspecified),27%
18,CC(C)Nc1ncnc2c1nnn2Cc1ccccc1,-2.19%
19,COc1cccc(NC(=O)CN(C)CC(=O)c2c(N)n(Cc3ccccc3)c(=O)n(C)c2=O)c1,23.5%
20,COc1cccc(C(=O)n2ccc(-c3cccs3)n2)c1,-6.21%
21,COc1ccc(C)cc1NC(=O)CN1c2cccc3cccc(c23)S1(=O)=O,-17.5%
22,Cc1ccc(OCC(=O)N2CCN(S(=O)(=O)c3ccc(Cl)s3)CC2)cc1C,-16.7%
23,Cc1ccn2c(=O)nc(SCC(=O)NCc3ccc4c(c3)OCO4)nc2c1,-6.94%
